# According to PubChem BioAssay (Tox21):
# A number with no mark means an inactive call. Results filed as inconclusive are left out. Where a call stands in place of a potency, no number is given. Active and inactive are the calls of the source. Calls come from the whole dose curve; as a rule, active = well fitted curve in the direction sought with a large enough effect in the repeat runs; inconclusive = weak or mixed curves; inactive = no such curve, though single readings can be large; an effect the other way counts as inactive or inconclusive.
# Legend:
# [1] = Caspase-3/7 induction in CHO-K1 cells by small molecules, qHTS assay (AID 1346980); note: nearly all actives have a fitted effect of over 15% in size
# Procedure, shortened: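 Luminescent Caspase-Glo 3/7 read (30min, room temperature) quantified apoptosis induction. Cells were wild-type CHO-K1, treated with compound for 17hr at 37 C and 5% CO2.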
# [2] = Caspase-3/7 induction in HepG2 cells by small molecules, qHTS cell viability counter screen (AID 1346981); note: series mostly up to about 92 µM; nearly all actives have a fitted effect of over 30% in size
# Procedure, shortened: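 Viability determined by CellTiter-Fluor fluorescence in HepG2 wells also used for the luminescent Caspase-Glo 3/7 read. Compounds were present for 16 hr at 37 C, 5% CO2 before reagent addition.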
# [3] = molecular target: Nuclear receptor subfamily 1 group I member 2 (Homo sapiens) (UniProt O75469); experiment: Human pregnane X receptor (PXR) small molecule agonists, qHTS assay (AID 1346982); note: nearly all actives have a fitted effect of over 35% in size; note: potency is the fitted concentration of half-maximal effect
# Procedure, shortened: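 Compound-induced hPXR transactivation of a CYP3A4 luciferase reporter was scored in HepG2 PXR-Luc cells over 24 hr at 37 C, 5% CO2, by luminescence.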
# [4] = molecular target: Cytochrome P450 2C19 (Homo sapiens) (UniProt P33261); experiment: Cytochrome P450 Family 2 Subfamily C Member 19 (CYP2C19) small molecule antagonists: luciferase reporter qHTS assay (AID 1671197); note: nearly all actives have a fitted effect of over 65% in size; note: potency is the fitted concentration of half-maximal effect
# Procedure, shortened: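 Light output is proportional to CYP2C19 activity: proluciferin substrate is converted to luciferin, then detected by a luciferin detection reagent that also stops the 1 h, 37C NADPH-driven reaction. Ketoconazole serves as positive control.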
# [5] = molecular target: Cytochrome P450 2C9 (Homo sapiens) (UniProt P11712); experiment: Cytochrome P450 Family 2 Subfamily C Member 9 (CYP2C9) small molecule antagonists: luciferase reporter qHTS assay (AID 1671198); note: nearly all actives have a fitted effect of over 50% in size; note: potency is the fitted concentration of half-maximal effect
# Procedure, shortened: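 Enzyme-substrate mix preincubated with compound 10 min at room temperature; reaction started with NADPH regeneration solution, 1 h 37C. Luminescent luciferin product read after 20 min detection reagent.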
# [6] = molecular target: Cytochrome P450 1A2 (Homo sapiens) (UniProt P05177); experiment: Cytochrome P450 Family 1 Subfamily A Member 2 (CYP1A2) small molecule antagonists: luciferase reporter qHTS assay (AID 1671199); note: nearly all actives have a fitted effect of over 50% in size; note: potency is the fitted concentration of half-maximal effect
# Procedure, shortened: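 Enzymatic CYP1A2 assay, human, luminescent: 10 min compound–enzyme–substrate preincubation, 1 h NADPH-dependent turnover, 20 min detection step, room temperature throughout. Reduced light indicates lower CYP1A2 activity.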
# [7] = molecular target: Voltage-gated inwardly rectifying potassium channel KCNH2 (Homo sapiens) (UniProt Q12809); experiment: Human Ether-a-go-go-Related Gene (hERG) channel small molecule antagonists: fluorescence cell-based qHTS assay (AID 1671200); note: nearly all actives have a fitted effect of over 50% in size; note: potency is the fitted concentration of half-maximal effect
# Procedure, shortened: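 Quantitative HTS in hERG-U2OS cells: thallium entry through the channel reports activity, read as continuous 480/540 nm fluorescence over 2 min after stimulus addition.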
# [8] = molecular target: Cytochrome P450 3A4 (Homo sapiens) (UniProt P08684); experiment: Cytochrome P450 Family 3 Subfamily A Member 4 (CYP3A4) small molecule antagonists: luciferase reporter qHTS assay (AID 1671201); note: nearly all actives have a fitted effect of over 50% in size; note: potency is the fitted concentration of half-maximal effect
# Procedure, shortened: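 Inhibition of CYP3A4 is measured as loss of light: the enzyme converts a proluciferin substrate to luciferin, detected luminescently. Reaction ran 1 h at room temperature with NADPH regeneration after a 10 min compound preincubation.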
# [9] = molecular target: Nuclear receptor subfamily 1 group I member 2 (Homo sapiens) (UniProt O75469); experiment: CYP3A4 induction through human pregnane X receptor (PXR) by small molecules, qHTS assay (AID 1346984); note: nearly all actives have a fitted effect of over 40% in size; note: potency is the fitted concentration of half-maximal effect
# Procedure, shortened: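 Readings come from a luciferase reporter: DPX-2 cells, which are HepG2 cotransfected with PXR and a CYP3A4-promoter construct, were exposed to test compounds for 24 h at 37C before One-Glo detection.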
# [10] = molecular target: Nuclear receptor subfamily 1 group I member 2 (Homo sapiens) (UniProt O75469); experiment: Human pregnane X receptor (PXR) activation by small molecules, qHTS assay (AID 1346985); note: nearly all actives have a fitted effect of over 40% in size; note: potency is the fitted concentration of half-maximal effect
# Procedure, shortened: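 DPX-2 cells (HepG2 co-transfected with a PXR response element and a CYP3A4-promoter luciferase construct) were seeded at 2,000 per well, rested 5 hr at 37C, then exposed to DMSO-dissolved compounds for 24 hr. Activation was read as luciferase luminescence.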
# [11] = molecular target: Cytochrome P450 2D6 (Homo sapiens) (UniProt P10635); experiment: Cytochrome P450 Family 2 Subfamily D Member 6 (CYP2D6) small molecule antagonists: luciferase reporter qHTS assay (AID 1671196); note: nearly all actives have a fitted effect of over 50% in size; note: potency is the fitted concentration of half-maximal effect
# Procedure, shortened: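 Each well received CYP2D6 with its proluciferin substrate and chemical, sat 10 min, then got NADPH regeneration solution for 1 h at room temperature. Luminescence in RLU served as the activity measure.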
# [12] = molecular target: Nuclear receptor subfamily 1 group I member 2 (Rattus norvegicus) (UniProt Q9R1A7); experiment: Rat pregnane X receptor (rPXR) activation by small molecules, qHTS assay (AID 1346983); conditions: rPXR luciferase reporter cells, One-Glo luminescence, 24 h; max activation: stronger effect = higher value; note: nearly all actives have a fitted effect of over 20% in size; note: potency is the fitted concentration of half-maximal effect
# Procedure, shortened: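 Luminescent readout (One-Glo luciferase, 30 min room temperature) followed 24 hr compound treatment at 37 C of rPXR cells plated 2,000 per well and preincubated 5hr; qHTS format with compounds delivered in DMSO.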
# Chain of Cytochrome P450 3A4 (Homo sapiens) (P08684 whole entry, looked up): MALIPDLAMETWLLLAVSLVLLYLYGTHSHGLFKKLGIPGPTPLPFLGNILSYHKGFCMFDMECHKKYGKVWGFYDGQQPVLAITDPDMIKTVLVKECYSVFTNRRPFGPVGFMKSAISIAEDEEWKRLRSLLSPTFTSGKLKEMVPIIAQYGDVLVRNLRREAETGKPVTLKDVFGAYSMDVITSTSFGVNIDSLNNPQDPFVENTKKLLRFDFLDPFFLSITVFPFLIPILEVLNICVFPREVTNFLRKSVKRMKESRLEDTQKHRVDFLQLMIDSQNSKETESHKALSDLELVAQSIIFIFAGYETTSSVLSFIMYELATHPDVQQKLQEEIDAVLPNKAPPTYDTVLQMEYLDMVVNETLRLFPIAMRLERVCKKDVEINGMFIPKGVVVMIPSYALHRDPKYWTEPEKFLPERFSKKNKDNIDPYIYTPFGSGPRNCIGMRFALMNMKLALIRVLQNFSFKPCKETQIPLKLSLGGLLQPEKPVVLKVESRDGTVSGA
# Chain of Cytochrome P450 2C19 (Homo sapiens) (P33261 whole entry, looked up): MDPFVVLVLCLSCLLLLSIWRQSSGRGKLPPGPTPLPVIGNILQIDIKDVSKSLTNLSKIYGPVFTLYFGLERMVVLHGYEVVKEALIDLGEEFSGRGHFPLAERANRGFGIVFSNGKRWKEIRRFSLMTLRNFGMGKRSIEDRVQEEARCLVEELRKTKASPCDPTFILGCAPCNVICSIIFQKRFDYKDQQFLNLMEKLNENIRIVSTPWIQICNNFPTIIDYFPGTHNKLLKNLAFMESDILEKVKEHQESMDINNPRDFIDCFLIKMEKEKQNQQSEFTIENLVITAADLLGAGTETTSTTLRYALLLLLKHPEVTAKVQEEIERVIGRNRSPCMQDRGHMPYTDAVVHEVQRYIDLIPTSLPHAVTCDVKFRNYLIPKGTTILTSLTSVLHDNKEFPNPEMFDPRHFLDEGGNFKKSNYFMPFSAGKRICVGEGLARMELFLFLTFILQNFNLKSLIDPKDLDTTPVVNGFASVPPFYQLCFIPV
# Chain of Cytochrome P450 2D6 (Homo sapiens) (P10635 whole entry, looked up): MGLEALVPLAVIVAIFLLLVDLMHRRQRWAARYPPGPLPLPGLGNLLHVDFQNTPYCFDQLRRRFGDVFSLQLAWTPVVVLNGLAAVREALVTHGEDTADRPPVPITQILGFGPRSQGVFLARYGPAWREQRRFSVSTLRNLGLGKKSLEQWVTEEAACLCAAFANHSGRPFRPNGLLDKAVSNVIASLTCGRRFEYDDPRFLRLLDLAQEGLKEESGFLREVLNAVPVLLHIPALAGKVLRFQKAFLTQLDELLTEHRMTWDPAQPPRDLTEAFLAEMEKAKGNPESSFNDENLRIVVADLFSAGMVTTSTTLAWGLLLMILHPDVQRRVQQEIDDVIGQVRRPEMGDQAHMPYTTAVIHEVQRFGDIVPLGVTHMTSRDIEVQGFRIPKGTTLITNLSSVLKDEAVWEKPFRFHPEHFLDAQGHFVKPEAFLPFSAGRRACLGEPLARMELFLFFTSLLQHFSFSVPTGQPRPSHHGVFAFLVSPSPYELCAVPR
# Chain of Cytochrome P450 2C9 (Homo sapiens) (P11712 whole entry, looked up): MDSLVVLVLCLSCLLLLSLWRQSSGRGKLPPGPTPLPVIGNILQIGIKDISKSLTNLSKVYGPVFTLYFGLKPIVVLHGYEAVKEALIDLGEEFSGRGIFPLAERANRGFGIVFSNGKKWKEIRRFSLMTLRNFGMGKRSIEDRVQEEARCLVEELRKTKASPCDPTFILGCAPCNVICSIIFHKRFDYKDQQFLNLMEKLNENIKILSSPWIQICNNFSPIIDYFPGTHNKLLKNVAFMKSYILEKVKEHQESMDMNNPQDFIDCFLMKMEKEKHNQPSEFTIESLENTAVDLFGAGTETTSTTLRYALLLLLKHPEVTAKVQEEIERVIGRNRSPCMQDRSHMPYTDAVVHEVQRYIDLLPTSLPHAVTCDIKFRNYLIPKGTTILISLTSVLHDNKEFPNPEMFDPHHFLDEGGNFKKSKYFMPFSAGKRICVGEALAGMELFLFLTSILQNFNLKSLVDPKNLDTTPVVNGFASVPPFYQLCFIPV
# Chain of Cytochrome P450 1A2 (Homo sapiens) (P05177 whole entry, looked up): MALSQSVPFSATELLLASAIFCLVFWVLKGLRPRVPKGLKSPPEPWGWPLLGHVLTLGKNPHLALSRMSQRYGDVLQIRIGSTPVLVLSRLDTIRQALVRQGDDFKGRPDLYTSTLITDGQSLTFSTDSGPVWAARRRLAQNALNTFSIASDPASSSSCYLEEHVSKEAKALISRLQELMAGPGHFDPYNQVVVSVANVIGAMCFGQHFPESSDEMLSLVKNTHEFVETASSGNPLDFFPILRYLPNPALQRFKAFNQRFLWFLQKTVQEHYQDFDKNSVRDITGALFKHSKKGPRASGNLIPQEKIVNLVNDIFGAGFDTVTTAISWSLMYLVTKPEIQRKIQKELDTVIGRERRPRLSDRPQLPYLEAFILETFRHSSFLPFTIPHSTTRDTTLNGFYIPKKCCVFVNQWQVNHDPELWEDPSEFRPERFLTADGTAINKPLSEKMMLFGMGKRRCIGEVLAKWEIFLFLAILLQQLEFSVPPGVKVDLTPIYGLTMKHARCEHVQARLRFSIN
# Chain of Voltage-gated inwardly rectifying potassium channel KCNH2 (Homo sapiens) (Q12809 whole entry, looked up): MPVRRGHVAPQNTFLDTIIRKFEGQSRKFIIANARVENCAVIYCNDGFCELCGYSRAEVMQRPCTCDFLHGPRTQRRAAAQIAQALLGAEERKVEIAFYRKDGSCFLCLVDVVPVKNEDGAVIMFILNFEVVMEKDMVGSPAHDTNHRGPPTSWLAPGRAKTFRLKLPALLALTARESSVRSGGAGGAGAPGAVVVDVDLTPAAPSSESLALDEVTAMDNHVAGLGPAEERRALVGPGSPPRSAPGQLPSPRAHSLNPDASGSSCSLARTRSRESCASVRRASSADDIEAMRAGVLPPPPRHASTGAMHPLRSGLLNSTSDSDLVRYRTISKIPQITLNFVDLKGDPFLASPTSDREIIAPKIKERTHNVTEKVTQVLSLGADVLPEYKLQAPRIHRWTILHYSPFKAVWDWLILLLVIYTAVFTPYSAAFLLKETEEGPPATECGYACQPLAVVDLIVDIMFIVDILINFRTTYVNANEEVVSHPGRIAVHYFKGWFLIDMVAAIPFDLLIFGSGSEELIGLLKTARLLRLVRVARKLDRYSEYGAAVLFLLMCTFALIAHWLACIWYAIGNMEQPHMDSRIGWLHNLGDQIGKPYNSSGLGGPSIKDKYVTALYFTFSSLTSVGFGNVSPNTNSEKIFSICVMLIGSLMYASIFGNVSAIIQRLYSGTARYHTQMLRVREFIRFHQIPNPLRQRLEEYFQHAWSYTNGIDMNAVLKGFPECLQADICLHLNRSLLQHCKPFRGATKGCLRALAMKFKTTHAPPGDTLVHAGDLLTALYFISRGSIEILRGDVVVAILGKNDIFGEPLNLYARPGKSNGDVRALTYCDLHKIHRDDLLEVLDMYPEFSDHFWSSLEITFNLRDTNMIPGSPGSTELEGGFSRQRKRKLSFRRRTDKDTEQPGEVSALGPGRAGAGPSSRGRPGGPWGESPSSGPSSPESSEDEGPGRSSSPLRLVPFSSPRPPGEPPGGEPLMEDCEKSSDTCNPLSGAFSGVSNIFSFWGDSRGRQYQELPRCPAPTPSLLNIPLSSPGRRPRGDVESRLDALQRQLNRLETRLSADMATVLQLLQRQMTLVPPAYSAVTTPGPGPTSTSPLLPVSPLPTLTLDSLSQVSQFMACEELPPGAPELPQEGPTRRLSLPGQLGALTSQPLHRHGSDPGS
# Chain of Nuclear receptor subfamily 1 group I member 2 (Rattus norvegicus) (Q9R1A7 whole entry, looked up): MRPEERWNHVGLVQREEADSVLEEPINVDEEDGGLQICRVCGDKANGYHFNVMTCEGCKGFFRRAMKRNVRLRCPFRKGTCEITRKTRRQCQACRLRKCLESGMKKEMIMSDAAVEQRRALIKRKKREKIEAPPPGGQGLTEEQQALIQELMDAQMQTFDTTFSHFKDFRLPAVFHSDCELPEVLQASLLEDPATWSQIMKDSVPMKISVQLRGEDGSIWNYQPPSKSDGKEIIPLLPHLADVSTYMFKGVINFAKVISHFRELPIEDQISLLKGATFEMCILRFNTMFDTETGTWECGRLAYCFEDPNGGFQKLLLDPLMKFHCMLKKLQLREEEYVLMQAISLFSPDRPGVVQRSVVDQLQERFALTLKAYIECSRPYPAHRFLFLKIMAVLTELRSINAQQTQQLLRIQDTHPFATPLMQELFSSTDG
# Chain of Nuclear receptor subfamily 1 group I member 2 (Homo sapiens) (O75469 whole entry, looked up): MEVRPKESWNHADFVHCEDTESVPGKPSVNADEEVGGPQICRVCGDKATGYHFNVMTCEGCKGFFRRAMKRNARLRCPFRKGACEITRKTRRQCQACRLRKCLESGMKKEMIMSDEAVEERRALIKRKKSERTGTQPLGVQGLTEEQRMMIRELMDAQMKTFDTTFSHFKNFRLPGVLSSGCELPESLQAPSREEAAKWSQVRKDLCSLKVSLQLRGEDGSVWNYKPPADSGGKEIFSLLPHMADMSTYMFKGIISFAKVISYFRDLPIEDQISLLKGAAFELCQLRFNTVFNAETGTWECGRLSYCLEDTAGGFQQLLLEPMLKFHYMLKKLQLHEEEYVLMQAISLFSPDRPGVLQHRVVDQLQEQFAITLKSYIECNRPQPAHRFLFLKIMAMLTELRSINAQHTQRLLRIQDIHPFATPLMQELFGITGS
SMILES,Potency [1],Potency [2],Potency [3],Potency [4],Potency [5],Potency [6],Potency [7],Potency [8],Potency [9],Potency [10],Potency [11],max activation [12] [%],Potency [12]
CC(C)c1ccccc1C(C)C,inactive,inactive,inactive,39.9 µM (active),39.9 µM (active),35.6 µM (active),inactive,22.5 µM (active),–,–,–,–,–
O=C(c1ccc(O)cc1)c1ccc(O)cc1,inactive,inactive,54.5 µM (active),39.9 µM (active),inactive,39.9 µM (active),inactive,–,–,–,–,–,–
CCCCOCCOCCOCCOCCO,inactive,inactive,inactive,inactive,inactive,–,inactive,inactive,–,–,–,–,–
CN1CCN(C2=Nc3ccccc3Sc3ccc(Cl)cc32)CC1,inactive,inactive,–,21.9 µM (active),–,inactive,–,–,22.4 µM (active),25.1 µM (active),15.5 µM (active),–,–
CCN(CC)CCNC(C(=O)OCCC(C)C)c1ccccc1 (stereo not drawn),inactive,inactive,–,inactive,inactive,inactive,9.52 µM (active),–,–,–,1.74 µM (active),-0.588,–
O=C1CCCCCO1,inactive,inactive,inactive,inactive,inactive,35.9 µM (active),inactive,inactive,–,–,–,–,–
Cc1ccccn1,inactive,inactive,–,–,–,–,inactive,–,–,–,–,-5.22,–
C#CCOC(=O)[C@@H](C)Oc1ccc(Oc2ncc(Cl)cc2F)cc1,inactive,inactive,inactive,17.7 µM (active),31.6 µM (active),5 µM (active),–,–,–,–,–,–,–
CC(O)C1CCCCC1 (stereo not drawn),inactive,inactive,inactive,inactive,inactive,inactive,inactive,inactive,–,–,–,–,–
Cn1c(N)nc2nc[nH]c2c1=O,inactive,inactive,inactive,inactive,inactive,–,inactive,–,–,–,–,–,–
O=CNc1ccccc1,inactive,inactive,inactive,–,inactive,–,inactive,inactive,–,–,inactive,–,–
O=[N+]([O-])c1cc[n+]([O-])cc1,inactive,–,inactive,35.6 µM (active),39.9 µM (active),31.7 µM (active),inactive,63.3 µM (active),–,–,35.6 µM (active),–,–
O=C1[C@H](CC[C@H](O)c2ccc(F)cc2)[C@@H](c2ccc(O)cc2)N1c1ccc(F)cc1,inactive,–,29.8 µM (active),2.75 µM (active),8.71 µM (active),–,–,–,inactive,inactive,30.9 µM (active),-2.85,–
CC[C@]12CCCN3CCc4c(n(c5ccccc45)C(=O)C1)[C@@H]32,inactive,–,–,4.9 µM (active),–,inactive,1.69 µM (active),–,–,–,0.155 µM (active),–,8.91 µM (active)
